Results as given in PubChem BioAssay (NCATS).
“And” between values parts separate entries of the source, which are not always exact repeats. Identical values can stand only once. Records with an inconclusive call do not appear. A structure can be active in one record and inactive in another. The source made the active and inactive calls. Unless noted, calls come from the whole dose curve; as a rule, active = well fitted curve in the direction sought with a large enough effect; inconclusive = small, poorly fitted or top-dose-only effect, or another doubt; inactive = no such curve, though single readings can be large; an effect the other way counts as inactive or inconclusive.

How the values were obtained:
[1] = biological target: Cellular tumor antigen p53 (Homo sapiens) (UniProt P04637); assay: Primary qHTS for small molecule compounds that upregulate eGFP-tagged delta133p53alpha (in N-terminal) cells. (AID 2060322); details: NCI-H358 eGFP-delta133p53alpha fluorescence, 24 h; activation: stronger effect = higher value; note: nearly all actives have a fitted effect of over 75% in size; note: potency is the fitted concentration of half-maximal effect;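 for activation: cells pre-induced with doxycycline then dosed without doxycycline; series mostly up to about 56 µM; 0% = DMSO vehicle and 100% = reference activator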
In short: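 NCI-H358 cells pre-induced 24 h with 10 ng/ml doxycycline for eGFP-delta133p53alpha, plated dox-free and exposed 24 h at 37C to titrated compounds. Fixed, Hoechst-stained; gated GFP peak intensity by laser scanning cytometry, normalized to DMSO (0%) and 57.5 uM 5-azacytidine (100%).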

[2] = biological target: Aldehyde dehydrogenase, mitochondrial (Homo sapiens) (UniProt P05091); assay: qHTS for Inhibitors of the Aldehyde Dehydrogenase Family (ALDH2) Primary screen (AID 2061308);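 note: plate controls were vehicle for no effect and reference inhibitor for full effect; nearly all actives have a fitted effect of over 55% in size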
[3] = biological target: Retinaldehyde dehydrogenase 3 (Homo sapiens) (UniProt P47895); assay: qHTS for Inhibitors of the Aldehyde Dehydrogenase Family (ALDH1A3) Primary screen (AID 2061315);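 note: plate controls were DMSO vehicle for no effect and reference inhibitor for full effect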
[4] = BET inhibitor-based combinations targeting novel dependencies in MECOM-rearranged (r) AML: OCI-AML3 cell line (AID 2202232); details: Potency: OCI-AML3 viability; note: nearly all actives have a fitted effect of over 35% in size; note: potency is the fitted concentration of half-maximal effect
In short: (§1)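 A 48 hr incubation preceded viability reading by CellTiter-Glo, with 15 min room-temperature development. Dose series had 11 points; normalization used DMSO and empty wells; AUC was computed and mean-centered per line as Z-AUC.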

[5] = BET inhibitor-based combinations targeting novel dependencies in MECOM-rearranged (r) AML: MV-4-11 cell line (AID 2202233); note: nearly all actives have a fitted effect of over 45% in size; note: potency is the fitted concentration of half-maximal effect
In short: (§2)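 Each compound is tested in an 11-point concentration series against 500 seeded cells/well for 48 hr. The luminescent viability signal is normalized to DMSO and blank wells, then reduced to AUC and a cell-line-centred Z-AUC.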

[6] = BET inhibitor-based combinations targeting novel dependencies in MECOM-rearranged (r) AML: HNT-34 cell line (AID 2202234); note: nearly all actives have a fitted effect of over 35% in size; note: potency is the fitted concentration of half-maximal effect
In short: as §2

[7] = BET inhibitor-based combinations targeting novel dependencies in MECOM-rearranged (r) AML: AML-191 cell line (AID 2202236; note: nearly all actives have a fitted effect of over 35% in size; note: potency is the fitted concentration of half-maximal effect)
In short: as §1

[8] = BET inhibitor-based combinations targeting novel dependencies in MECOM-rearranged (r) AML: AML-194 cell line (AID 2202237; note: nearly all actives have a fitted effect of over 40% in size; note: potency is the fitted concentration of half-maximal effect)
In short: as §1

[9] = BET inhibitor-based combinations targeting novel dependencies in MECOM-rearranged (r) AML: UCSD-AML1 cell line (AID 2202235); note: nearly all actives have a fitted effect of over 40% in size; note: potency is the fitted concentration of half-maximal effect
In short: as §2

[10] = biological target: Retinaldehyde dehydrogenase 3 (Homo sapiens) (UniProt P47895); assay: qHTS for Inhibitors of the Aldehyde Dehydrogenase Family (ALDH1A3) Validation screen (AID 2061312); note: % is set by controls: 0 for no effect and ±100 for the full control effect; nearly all actives have a fitted effect of over 45% in size
[11] = BET inhibitor-based combinations targeting novel dependencies in MECOM-rearranged (r) AML: SET-2 cell line (AID 2202231); details: SET-2 AML cells viability, CellTiter-Glo luminescence, 48 h; viability: stronger effect = lower value, concentration not given here; note: nearly all actives have a fitted effect of over 35% in size; note: potency is the fitted concentration of half-maximal effect;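 for viability: plate controls were DMSO treated cells for no effect and wells without cells for full effect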
In short: as §1

[12] = biological target: Aldehyde dehydrogenase, mitochondrial (Homo sapiens) (UniProt P05091); assay: qHTS for Inhibitors of the Aldehyde Dehydrogenase Family (ALDH2) Validation screens (AID 2061302; active = well fitted inhibition curve with a large enough effect; title and protocol of this record describe different tests;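 note: plate controls were DMSO vehicle for no effect and maximal DPI positive control response for full effect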)
[13] = qHTS for Inhibitors of the Aldehyde Dehydrogenase Family (ALDH1A2, ALDH1A3, ALDH2, ALDH3A1) (AID 2061307); note: test system not described further here; potency is the fitted concentration of half-maximal effect; nearly all actives have a fitted effect of over 50% in size
[14] = biological target: Retinaldehyde dehydrogenase 3 (Homo sapiens) (UniProt P47895); assay: qHTS for Inhibitors of the Aldehyde Dehydrogenase Family (ALDH1A3) Confirmatory screens (AID 2061311); note: potency is the fitted concentration of half-maximal effect; nearly all actives have a fitted effect of over 60% in size
[15] = biological target: Retinal dehydrogenase 2 (Homo sapiens) (UniProt O94788); assay: qHTS for Inhibitors of the Aldehyde Dehydrogenase Family (ALDH1A2) Confirmation screens (AID 2061314); note: potency is the fitted concentration of half-maximal effect; nearly all actives have a fitted effect of over 65% in size
[16] = biological target: Aldehyde dehydrogenase 1A1 (Homo sapiens) (UniProt P00352); assay: qHTS for Inhibitors of the Aldehyde Dehydrogenase Family (ALDH1A1) Confirmatory screens (AID 2061316); note: potency is the fitted concentration of half-maximal effect; nearly all actives have a fitted effect of over 65% in size

Cellular tumor antigen p53 (Homo sapiens), sequence (P04637 whole entry, looked up): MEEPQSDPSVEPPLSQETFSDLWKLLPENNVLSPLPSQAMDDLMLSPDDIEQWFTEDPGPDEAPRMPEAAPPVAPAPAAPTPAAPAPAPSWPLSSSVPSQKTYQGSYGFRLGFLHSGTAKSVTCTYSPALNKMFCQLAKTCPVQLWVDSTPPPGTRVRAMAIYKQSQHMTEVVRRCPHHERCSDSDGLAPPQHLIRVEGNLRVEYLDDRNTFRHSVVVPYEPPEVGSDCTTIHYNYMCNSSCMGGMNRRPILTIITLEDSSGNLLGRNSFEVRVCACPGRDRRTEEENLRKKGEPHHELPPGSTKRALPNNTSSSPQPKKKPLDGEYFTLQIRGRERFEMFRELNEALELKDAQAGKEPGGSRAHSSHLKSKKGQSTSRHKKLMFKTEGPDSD

COc1cc(N2CCC(N(C)C)CC2)ccc1Nc1ncc(Cl)c(Nc2ccccc2P(C)(C)=O)n1
active: Potency [1] 2.69 µM | Potency [4] 7.42 µM | Potency [5] 0.0934 µM | Potency [6] 2.63 µM | Potency [7] 9.34 µM | Potency [8] 7.42 µM
inactive: activation [1] -5.31% | Potency [2] | Potency [3]

COc1cc2nccc(Oc3ccc(NC(=O)C4(C(=O)Nc5ccc(F)cc5)CC4)cc3)c2cc1OC
active: Potency [1] 38.5 µM | Potency [5] 0.0166 µM | Potency [6] 2.95 µM
inactive: activation [1] 11.6% | Potency [2] | Potency [3]

CS(=O)c1ccc(-c2nc(-c3ccc(F)cc3)c(-c3ccncc3)[nH]2)cc1 (stereo not given)
active: Potency [1] 49.8 µM
inactive: activation [1] -3.57% | Potency [2] | Potency [3] | Potency [4] | Potency [7] | Potency [8]

CCCCOc1c(C(=O)c2c(F)cc(C)cc2F)cnc2n[nH]cc12
inactive: activation [1] 10.1% | Potency [2] | Potency [3]
active: Potency [1] 3.79 µM | Potency [4] 2.09 µM | Potency [5] 1.48 µM | Potency [6] 2.95 µM | Potency [9] 2.35 µM | Potency [7] 2.63 µM

CN1CCN(CCOc2cc(OC3CCOCC3)c3c(Nc4c(Cl)ccc5c4OCO5)ncnc3c2)CC1
active: Potency [1] 12.2 µM | Potency [5] 13.2 µM | Potency [6] 1.32 µM | Potency [7] 18.6 µM | Potency [8] 23.5 µM
inactive: activation [1] -8.11% | Potency [2] | Potency [10] | Potency [3]

CC(C)n1nc(-c2cc3cc(O)ccc3[nH]2)c2c(N)ncnc21
active: Potency [1] 21.3 µM | Potency [11] 2.09 µM | Potency [4] 1.86 µM | Potency [5] 0.417 µM | Potency [6] 0.372 µM | Potency [9] 0.332 µM | Potency [7] 0.934 µM | Potency [8] 0.417 µM
inactive: activation [1] 17.6% | Potency [2]

Cc1ccnc(NS(=O)(=O)c2ccc(NC(=O)Nc3ccc(S(=O)(=O)Nc4nccc(C)n4)cc3)cc2)n1
inactive: activation [1] 21% | Potency [2] | Potency [3] | viability [11] 112% | Potency [5] | Potency [6] | Potency [9] | Potency [7] | Potency [8]
active: Potency [1] 9.68 µM

COc1cc(N2CCC(N3CCN(C)CC3)CC2)ccc1Nc1ncc(Cl)c(Nc2ccccc2S(=O)(=O)C(C)C)n1
active: Potency [1] 30.1 µM | Potency [11] 18.6 µM | Potency [4] 2.63 µM | Potency [5] 0.468 µM | Potency [9] 2.95 µM | Potency [7] 10.5 µM | Potency [8] 16.6 µM
inactive: activation [1] 16.9% | Potency [2]

O=C(CCCCCCC(=O)Nc1ccc([C@H]2O[C@@H](CSc3nc(-c4ccccc4)c(-c4ccccc4)o3)C[C@@H](c3ccc(CO)cc3)O2)cc1)NO
inactive: activation [1] 47.5% | Potency [2] | viability [11] 106%
active: Potency [1] 5.36 µM | Potency [6] 6.05 µM

Cn1c(=O)c(-c2c(Cl)cccc2Cl)cc2cnc(Nc3cccc(C(=O)O)c3)nc21
inactive: activation [1] 29.6% | Potency [2] | Potency [10] | Potency [3] | viability [11] 116% | Potency [9] | Potency [7] | Potency [8]
active: Potency [1] 12 µM | Potency [4] 0.235 µM

O=C(O)c1ccc2c(c1)nc(Nc1cccc(Cl)c1)c1ccncc12
active: Potency [1] 23.9 µM | Potency [5] 3.32 µM | Potency [6] 2.63 µM | Potency [9] 5.9 µM | Potency [7] 7.42 µM | Potency [8] 7.42 µM
inactive: activation [1] 37.3% | Potency [2] | Potency [3]

CC1(O)CC(c2nc(-c3ccc4ccc(-c5ccccc5)nc4c3)c3c(N)nccn23)C1 (stereo not given)
active: Potency [1] 24.3 µM
inactive: activation [1] 34.8% | Potency [2] | Potency [3] | viability [11] 83.7% | Potency [4] | Potency [7] | Potency [8]

COc1ccc(-c2cc3nccn3c(Nc3ncccc3C(N)=O)n2)cc1OC
active: Potency [1] 4.78 µM | Potency [9] 6.61 µM
inactive: activation [1] 14.1% | Potency [2] | Potency [3]

Cc1nccn1CC1CCc2c(c3ccccc3n2C)C1=O (stereo not given)
active: Potency [1] 34.7 µM
inactive: activation [1] 4.27% and -3.67% | Potency [2] | Potency [3]

Cn1c2ccccc2c2c3c(c4c5ccccc5n(CCC#N)c4c21)CNC3=O
inactive: activation [1] -13.5% | Potency [2] | Potency [3]
active: Potency [1] 16.9 µM | Potency [5] 0.417 µM | Potency [6] 3.32 µM | Potency [9] 8.33 µM | Potency [7] 3.32 µM | Potency [8] 4.68 µM

CCCC(C(=O)OCCN(CC)CC)(c1ccccc1)c1ccccc1
inactive: activation [1] -51.2% | Potency [12] | Potency [10]
active: Potency [1] 34.7 µM

Cc1coc2c1C(=O)C(=O)c1c-2ccc2c(C)cccc12
active: Potency [1] 13.5 µM | Potency [13] 4.49 µM | Potency [14] 12.7 µM | Potency [15] 11.3 µM | Potency [16] 3.57 µM
inactive: activation [1] 9.22%

CCCOc1ccc2nc(NC(=O)OC)[nH]c2c1
active: Potency [1] 0.0685 µM | Potency [11] 0.525 µM | Potency [4] 0.332 µM | Potency [5] 0.372 µM | Potency [6] 0.235 µM | Potency [9] 0.263 µM | Potency [7] 0.263 µM | Potency [8] 0.235 µM
inactive: activation [1] 62.8%

COCCOc1nc(-c2ccc(Cl)c(Cl)c2)n(-c2ccc(NC(=O)CCl)cc2)n1
inactive: activation [1] 36.6% | Potency [2] | Potency [10]
active: Potency [1] 15.1 µM | Potency [11] 1.86 µM | Potency [4] 2.09 µM | Potency [5] 5.25 µM | Potency [6] 0.662 µM | Potency [9] 1.32 µM | Potency [7] 1.05 µM | Potency [8] 0.934 µM

C[C@]12CC[C@@H]3c4ccc(O)cc4CC[C@H]3[C@@H]1CC[C@@H]2OC(=O)CCC1CCCC1
active: Potency [1] 30.9 µM
inactive: activation [1] 19.6% | Potency [2] | Potency [10] | Potency [3]

COc1cc(N2CCC(O)CC2)ccc1Nc1cc(Nc2ccccc2S(=O)(=O)C(C)C)c2cc[nH]c2n1
active: Potency [1] 16.6 µM | Potency [4] 18.6 µM | Potency [5] 18.6 µM | Potency [9] 26.3 µM
inactive: activation [1] -59.5% | Potency [2]

Cc1ccc(NC(=O)C2(c3ccc4c(c3)OC(F)(F)O4)CC2)nc1-c1cccc(C(=O)O)c1
inactive: activation [1] -10.5% | Potency [2] | Potency [10] | Potency [3] | viability [11] 94.8% | Potency [6] | Potency [9] | Potency [7] | Potency [8]
active: Potency [1] 0.153 µM

Cc1nc(N)sc1-c1ccnc(Nc2ccc(N3CCOCC3)cc2)n1
inactive: activation [1] -1.52% | Potency [2]
active: Potency [1] 26.9 µM | Potency [11] 5.25 µM | Potency [4] 11.8 µM | Potency [5] 0.186 µM | Potency [6] 2.35 µM | Potency [9] 0.833 µM | Potency [7] 7.42 µM | Potency [8] 4.17 µM
